Experimental data from article PMC7862700, “An all-to-all approach to the identification of sequence-specific readers for epigenetic DNA modifications on cytosine”.

Experiments:
Experiment in all cases: DAPPL (digital affinity profiling via proximity ligation, sequencing); 10 mM Tris-HCl pH 7.5, 50 mM NaCl, 1 mM DTT, 4% glycerol, room temperature, 30 min; GST-TFs on glutathione beads, 16-mer random dsDNA library, 0.1% formaldehyde crosslink after washing; high values mean tight binding
Details in all cases: protein: recombinant; tags: N-terminal GST; dsDNA, one strand shown
FLI1 = target: T1, FLI1 (Homo sapiens, UniProt Q01543 1-452)
T1 sequence: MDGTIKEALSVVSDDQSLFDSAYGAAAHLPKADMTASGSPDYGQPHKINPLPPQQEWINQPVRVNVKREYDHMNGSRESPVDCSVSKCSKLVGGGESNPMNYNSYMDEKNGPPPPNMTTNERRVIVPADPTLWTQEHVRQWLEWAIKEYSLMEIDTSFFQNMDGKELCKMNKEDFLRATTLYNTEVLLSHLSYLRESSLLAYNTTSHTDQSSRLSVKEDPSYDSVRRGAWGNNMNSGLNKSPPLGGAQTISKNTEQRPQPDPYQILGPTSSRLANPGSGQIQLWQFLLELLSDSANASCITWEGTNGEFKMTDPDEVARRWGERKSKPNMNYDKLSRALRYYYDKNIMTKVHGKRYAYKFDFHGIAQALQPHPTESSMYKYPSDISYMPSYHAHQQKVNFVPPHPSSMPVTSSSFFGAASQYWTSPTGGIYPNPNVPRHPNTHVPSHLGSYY
Summary of the method: (§1)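 Pools were built from human transcription factors expressed in yeast as GST fusions, captured on glutathione beads and DNA-barcoded, along with a tag-only sample. Incubation with 200 nmole of a 16-mer random double-stranded DNA library lasted 30 min at room temperature in Tris/NaCl/DTT/glycerol buffer, and was followed by washing, 0.1% formaldehyde crosslinking, proximity ligation, PCR amplification and Illumina NextSeq500 sequencing. Binding signal is the quotient of each hexamer's read frequency for a factor and its frequency for the tag-only sample.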

GABPA = target: T2, GABPA (Homo sapiens, UniProt Q06546 1-454)
T2 sequence: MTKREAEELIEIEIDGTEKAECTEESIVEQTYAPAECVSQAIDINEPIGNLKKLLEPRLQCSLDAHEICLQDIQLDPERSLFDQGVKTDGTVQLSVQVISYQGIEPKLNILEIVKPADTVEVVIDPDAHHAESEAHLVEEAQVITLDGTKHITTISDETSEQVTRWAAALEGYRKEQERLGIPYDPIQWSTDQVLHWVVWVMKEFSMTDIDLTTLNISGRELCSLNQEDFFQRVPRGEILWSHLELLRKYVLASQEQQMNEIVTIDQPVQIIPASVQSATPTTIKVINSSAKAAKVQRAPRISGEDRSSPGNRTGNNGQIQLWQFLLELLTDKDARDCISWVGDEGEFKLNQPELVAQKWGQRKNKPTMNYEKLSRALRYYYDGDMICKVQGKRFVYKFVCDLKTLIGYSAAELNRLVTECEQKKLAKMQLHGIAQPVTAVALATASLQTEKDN
Summary of the method: as §1

ERG = target: T3, ERG (Homo sapiens, UniProt P11308 1-479)
T3 sequence: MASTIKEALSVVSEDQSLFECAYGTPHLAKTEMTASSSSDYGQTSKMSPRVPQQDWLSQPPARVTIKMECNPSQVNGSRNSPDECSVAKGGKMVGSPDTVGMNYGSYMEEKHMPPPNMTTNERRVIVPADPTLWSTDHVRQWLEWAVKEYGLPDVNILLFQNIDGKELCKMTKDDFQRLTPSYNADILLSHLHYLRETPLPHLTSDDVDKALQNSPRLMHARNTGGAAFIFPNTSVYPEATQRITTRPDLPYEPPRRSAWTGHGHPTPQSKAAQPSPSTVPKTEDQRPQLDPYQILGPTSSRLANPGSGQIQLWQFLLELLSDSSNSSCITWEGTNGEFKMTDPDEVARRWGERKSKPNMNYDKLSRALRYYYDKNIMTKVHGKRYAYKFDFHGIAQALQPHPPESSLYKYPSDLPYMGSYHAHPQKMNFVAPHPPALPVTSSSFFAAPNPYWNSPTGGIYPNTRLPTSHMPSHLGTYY
Summary of the method: as §1

EHF = target: T4, EHF (Homo sapiens, UniProt Q9NZC4 1-300)
T4 sequence: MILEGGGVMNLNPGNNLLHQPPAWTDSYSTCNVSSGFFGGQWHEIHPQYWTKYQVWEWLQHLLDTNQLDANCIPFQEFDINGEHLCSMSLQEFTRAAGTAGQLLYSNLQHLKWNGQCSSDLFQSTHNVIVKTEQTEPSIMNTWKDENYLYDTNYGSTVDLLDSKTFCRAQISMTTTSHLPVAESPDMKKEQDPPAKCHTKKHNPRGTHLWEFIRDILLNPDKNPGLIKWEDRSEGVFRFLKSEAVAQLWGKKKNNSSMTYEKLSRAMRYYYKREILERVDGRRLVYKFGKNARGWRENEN
Summary of the method: as §1

SPI1 = SPI1 (Homo sapiens, UniProt P17947 1-270)
Summary of the method: as §1

ETV5 = ETV5 (Homo sapiens, UniProt P41161 1-510)
Summary of the method: as §1

ETV2 = target: T5, ETV2 (Homo sapiens, UniProt O00321 1-342)
T5 sequence: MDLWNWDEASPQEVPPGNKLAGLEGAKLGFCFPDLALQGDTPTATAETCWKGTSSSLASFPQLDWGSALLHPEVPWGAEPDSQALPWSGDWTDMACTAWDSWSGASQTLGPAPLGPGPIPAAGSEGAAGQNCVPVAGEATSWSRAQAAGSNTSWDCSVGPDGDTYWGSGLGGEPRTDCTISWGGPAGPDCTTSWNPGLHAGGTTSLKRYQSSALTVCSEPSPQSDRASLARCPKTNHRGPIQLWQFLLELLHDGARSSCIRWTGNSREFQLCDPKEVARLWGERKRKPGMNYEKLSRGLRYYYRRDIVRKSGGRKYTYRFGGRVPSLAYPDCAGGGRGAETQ
Summary of the method: as §1

ELF3 = target: T6, ELF3 (Homo sapiens, UniProt P78545 1-371)
T6 sequence: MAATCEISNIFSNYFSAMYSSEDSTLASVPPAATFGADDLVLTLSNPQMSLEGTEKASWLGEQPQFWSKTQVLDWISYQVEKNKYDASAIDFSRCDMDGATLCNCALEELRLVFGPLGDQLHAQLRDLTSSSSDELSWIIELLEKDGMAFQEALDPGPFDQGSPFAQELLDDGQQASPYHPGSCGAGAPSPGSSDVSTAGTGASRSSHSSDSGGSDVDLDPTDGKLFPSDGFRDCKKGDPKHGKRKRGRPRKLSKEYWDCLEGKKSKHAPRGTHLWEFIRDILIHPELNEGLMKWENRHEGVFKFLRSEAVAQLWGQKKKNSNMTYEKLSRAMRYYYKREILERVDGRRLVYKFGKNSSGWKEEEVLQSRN
Summary of the method: as §1

ERF = target: T7, ERF (Homo sapiens, UniProt P50548 1-548)
T7 sequence: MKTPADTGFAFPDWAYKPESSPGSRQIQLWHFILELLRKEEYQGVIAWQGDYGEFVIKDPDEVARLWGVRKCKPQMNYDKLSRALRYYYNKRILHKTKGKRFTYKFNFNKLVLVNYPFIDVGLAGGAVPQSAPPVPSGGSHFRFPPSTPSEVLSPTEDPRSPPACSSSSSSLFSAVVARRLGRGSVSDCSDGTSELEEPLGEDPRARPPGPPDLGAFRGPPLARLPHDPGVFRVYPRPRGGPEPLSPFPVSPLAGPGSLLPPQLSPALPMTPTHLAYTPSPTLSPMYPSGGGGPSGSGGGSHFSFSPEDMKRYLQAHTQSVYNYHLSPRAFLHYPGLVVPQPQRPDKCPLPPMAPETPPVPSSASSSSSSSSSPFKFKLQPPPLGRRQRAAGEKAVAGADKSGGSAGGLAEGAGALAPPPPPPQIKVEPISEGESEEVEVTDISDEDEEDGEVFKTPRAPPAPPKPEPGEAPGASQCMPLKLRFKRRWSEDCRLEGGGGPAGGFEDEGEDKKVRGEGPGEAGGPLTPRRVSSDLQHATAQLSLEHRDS
Summary of the method: as §1

ETV3L = target: T8, ETV3L (Homo sapiens, UniProt Q6ZN32 1-361)
T8 sequence: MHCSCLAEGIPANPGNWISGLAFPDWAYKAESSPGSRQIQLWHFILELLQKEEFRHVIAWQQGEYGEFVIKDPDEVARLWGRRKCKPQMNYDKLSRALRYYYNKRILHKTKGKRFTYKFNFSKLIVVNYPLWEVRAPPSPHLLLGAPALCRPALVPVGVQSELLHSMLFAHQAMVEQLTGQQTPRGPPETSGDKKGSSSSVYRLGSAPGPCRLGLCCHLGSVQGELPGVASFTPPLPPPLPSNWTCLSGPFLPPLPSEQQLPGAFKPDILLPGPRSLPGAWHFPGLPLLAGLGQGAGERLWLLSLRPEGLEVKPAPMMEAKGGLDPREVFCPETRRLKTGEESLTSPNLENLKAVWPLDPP
Summary of the method: as §1

ETS2 = target: T9, ETS2 (Homo sapiens, UniProt P15036 1-469)
T9 sequence: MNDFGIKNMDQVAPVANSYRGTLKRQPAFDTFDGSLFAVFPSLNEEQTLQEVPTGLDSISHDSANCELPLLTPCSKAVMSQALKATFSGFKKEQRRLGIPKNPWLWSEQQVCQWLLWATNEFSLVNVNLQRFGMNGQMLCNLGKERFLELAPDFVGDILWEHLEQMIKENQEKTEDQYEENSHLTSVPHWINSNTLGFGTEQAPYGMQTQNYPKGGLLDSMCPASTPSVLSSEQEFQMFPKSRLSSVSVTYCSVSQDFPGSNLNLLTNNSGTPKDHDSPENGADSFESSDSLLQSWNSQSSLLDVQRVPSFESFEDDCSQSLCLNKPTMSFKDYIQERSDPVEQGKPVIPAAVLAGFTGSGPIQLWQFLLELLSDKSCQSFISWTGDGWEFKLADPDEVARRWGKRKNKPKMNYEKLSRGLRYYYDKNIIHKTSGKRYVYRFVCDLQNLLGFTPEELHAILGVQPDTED
Summary of the method: as §1

ETV7 = target: T10, ETV7 (Homo sapiens, UniProt Q9Y603 1-341)
T10 sequence: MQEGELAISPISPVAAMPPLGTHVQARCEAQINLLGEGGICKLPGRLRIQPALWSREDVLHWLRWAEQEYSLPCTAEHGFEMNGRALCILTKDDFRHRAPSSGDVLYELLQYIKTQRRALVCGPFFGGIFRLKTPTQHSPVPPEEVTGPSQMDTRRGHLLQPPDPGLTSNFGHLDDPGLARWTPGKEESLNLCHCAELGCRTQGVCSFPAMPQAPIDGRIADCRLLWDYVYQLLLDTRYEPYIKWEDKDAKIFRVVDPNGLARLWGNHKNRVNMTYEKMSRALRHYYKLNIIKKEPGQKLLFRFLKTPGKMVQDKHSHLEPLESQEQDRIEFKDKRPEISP
Summary of the method: as §1

ETV6 = ETV6 (Homo sapiens, UniProt P41212 1-452)
Summary of the method: as §1

ELF1 = ELF1 (Homo sapiens, UniProt P32519 1-619)
Summary of the method: as §1

SPIB = SPIB (Homo sapiens, UniProt Q01892 1-262)
Summary of the method: as §1

ETV5, sequence (P41161 whole entry): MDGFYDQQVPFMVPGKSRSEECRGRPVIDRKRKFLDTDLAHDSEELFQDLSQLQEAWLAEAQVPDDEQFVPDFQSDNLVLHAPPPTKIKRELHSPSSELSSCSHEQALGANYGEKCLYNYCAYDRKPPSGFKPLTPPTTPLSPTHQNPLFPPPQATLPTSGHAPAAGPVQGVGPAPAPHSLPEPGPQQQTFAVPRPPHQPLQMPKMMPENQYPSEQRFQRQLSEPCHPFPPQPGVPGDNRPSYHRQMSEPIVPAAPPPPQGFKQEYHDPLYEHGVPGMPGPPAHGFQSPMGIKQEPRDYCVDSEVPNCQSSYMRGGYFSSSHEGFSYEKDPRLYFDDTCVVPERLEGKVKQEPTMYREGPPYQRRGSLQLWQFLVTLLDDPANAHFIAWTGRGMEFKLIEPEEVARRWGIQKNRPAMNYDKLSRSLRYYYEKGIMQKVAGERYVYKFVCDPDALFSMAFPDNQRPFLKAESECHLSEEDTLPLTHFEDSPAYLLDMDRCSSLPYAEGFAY
ETV6, sequence (P41212 whole entry): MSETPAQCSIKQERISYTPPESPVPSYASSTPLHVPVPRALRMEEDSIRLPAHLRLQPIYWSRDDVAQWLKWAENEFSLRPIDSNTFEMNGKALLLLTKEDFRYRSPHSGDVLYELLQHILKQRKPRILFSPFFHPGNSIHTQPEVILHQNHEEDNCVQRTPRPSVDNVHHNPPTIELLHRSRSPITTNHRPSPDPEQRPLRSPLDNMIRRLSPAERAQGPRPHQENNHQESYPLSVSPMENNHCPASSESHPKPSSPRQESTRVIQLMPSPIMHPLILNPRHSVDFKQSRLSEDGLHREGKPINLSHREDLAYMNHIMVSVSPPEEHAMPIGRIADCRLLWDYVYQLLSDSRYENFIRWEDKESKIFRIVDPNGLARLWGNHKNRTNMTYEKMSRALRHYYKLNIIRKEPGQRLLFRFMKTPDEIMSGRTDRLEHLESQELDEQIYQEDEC
SPIB, sequence (Q01892 whole entry): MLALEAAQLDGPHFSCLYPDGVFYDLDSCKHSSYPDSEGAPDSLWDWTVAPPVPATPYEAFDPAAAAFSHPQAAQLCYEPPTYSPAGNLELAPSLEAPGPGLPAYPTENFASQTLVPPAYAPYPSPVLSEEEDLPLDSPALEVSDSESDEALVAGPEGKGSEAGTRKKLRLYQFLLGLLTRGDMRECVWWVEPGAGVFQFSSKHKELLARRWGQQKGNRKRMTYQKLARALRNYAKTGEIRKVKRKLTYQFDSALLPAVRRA
ELF1, sequence (P32519 whole entry): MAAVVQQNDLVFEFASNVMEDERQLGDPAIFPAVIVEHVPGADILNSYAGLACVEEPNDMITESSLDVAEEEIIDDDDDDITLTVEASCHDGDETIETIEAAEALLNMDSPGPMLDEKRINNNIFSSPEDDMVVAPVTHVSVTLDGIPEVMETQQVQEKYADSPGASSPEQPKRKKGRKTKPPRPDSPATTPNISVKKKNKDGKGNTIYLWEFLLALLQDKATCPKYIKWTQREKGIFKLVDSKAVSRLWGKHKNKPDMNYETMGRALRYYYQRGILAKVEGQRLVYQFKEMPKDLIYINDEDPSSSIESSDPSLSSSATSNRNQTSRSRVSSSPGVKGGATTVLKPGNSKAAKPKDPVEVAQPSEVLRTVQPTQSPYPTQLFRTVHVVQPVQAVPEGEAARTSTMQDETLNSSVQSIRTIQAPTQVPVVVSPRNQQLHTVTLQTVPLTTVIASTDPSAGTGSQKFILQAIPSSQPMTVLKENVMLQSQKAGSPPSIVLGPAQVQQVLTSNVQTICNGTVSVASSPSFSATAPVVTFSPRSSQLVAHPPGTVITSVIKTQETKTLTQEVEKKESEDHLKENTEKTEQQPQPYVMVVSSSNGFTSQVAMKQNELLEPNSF

Row | Sequence | binding signal (FLI1) | binding signal (GABPA) | binding signal (ERG) | binding signal (EHF) | binding signal (SPI1) | binding signal (ETV5) | binding signal (ETV2) | binding signal (ELF3) | binding signal (ERF) | binding signal (ETV3L) | binding signal (ETS2) | binding signal (ETV7) | binding signal (ETV6) | binding signal (ELF1) | binding signal (SPIB)
1 | GTAGTT | 1.1 fold enrichment (6-mer frequency, TF over GST control) | 1.05 fold enrichment (6-mer frequency, TF over GST control) | 1.01 fold enrichment (6-mer frequency, TF over GST control) | 1.07 fold enrichment (6-mer frequency, TF over GST control) | 1.01 fold enrichment (6-mer frequency, TF over GST control) | 1.04 fold enrichment (6-mer frequency, TF over GST control) | 1.04 fold enrichment (6-mer frequency, TF over GST control) | 1.09 fold enrichment (6-mer frequency, TF over GST control) | 1.07 fold enrichment (6-mer frequency, TF over GST control) | 1.01 fold enrichment (6-mer frequency, TF over GST control) | 1.02 fold enrichment (6-mer frequency, TF over GST control) | 1.03 fold enrichment (6-mer frequency, TF over GST control) | 1.08 fold enrichment (6-mer frequency, TF over GST control) | – | –
2 | GTTATA | 1.12 fold enrichment (6-mer frequency, TF over GST control) | – | – | – | 1.01 fold enrichment (6-mer frequency, TF over GST control) | 1.04 fold enrichment (6-mer frequency, TF over GST control) | – | 1.13 fold enrichment (6-mer frequency, TF over GST control) | 1.03 fold enrichment (6-mer frequency, TF over GST control) | 1.06 fold enrichment (6-mer frequency, TF over GST control) | 1.06 fold enrichment (6-mer frequency, TF over GST control) | 1.05 fold enrichment (6-mer frequency, TF over GST control) | 1 fold enrichment (6-mer frequency, TF over GST control) | 1.03 fold enrichment (6-mer frequency, TF over GST control) | 1.03 fold enrichment (6-mer frequency, TF over GST control)
